In all, about 1,800 sequences were measured (“median log2 fold change of GCK-ALFA target abundance (FLAG IP / Myc IP barcode read proportion)”: median about 0.14, lowest 2% from about -0.84 on). This excerpt belongs to a sample that is enriched for the lowest values.
T1: TRAF2, Q12933
T1 chain: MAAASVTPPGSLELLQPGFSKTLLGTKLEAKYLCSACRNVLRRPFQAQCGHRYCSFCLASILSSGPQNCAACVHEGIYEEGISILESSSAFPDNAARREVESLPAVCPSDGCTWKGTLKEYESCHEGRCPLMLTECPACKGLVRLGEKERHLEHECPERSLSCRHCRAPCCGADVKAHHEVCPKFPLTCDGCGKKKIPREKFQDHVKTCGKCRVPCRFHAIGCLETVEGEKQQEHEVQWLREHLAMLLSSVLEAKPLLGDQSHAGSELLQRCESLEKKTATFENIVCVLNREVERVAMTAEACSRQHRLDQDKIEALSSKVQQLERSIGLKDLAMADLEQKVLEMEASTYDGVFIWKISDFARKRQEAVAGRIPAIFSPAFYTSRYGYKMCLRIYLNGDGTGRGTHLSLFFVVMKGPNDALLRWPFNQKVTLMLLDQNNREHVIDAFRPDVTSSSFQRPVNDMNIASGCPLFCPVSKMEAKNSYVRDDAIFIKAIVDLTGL

B1: traf2_out_3_89_2284 (protein)
chain: SHHMEALIEEARKIAEAYAKGFRKSLTFVAKQMVAEGHSLETLEGVANAAKTALVEEFRESLKERGLDEETIKEIVEELRKKLDEIVKEVIAEAKKARAA
B2: traf2_out_6_156_2424 (protein)
chain: MLEKIIKEAEEKIKKEIKKLAEASEEKKIKYISDIAGAVYKALQKMREAGASVEEIKEAIERLKKVAEKEAKKAGLDKDTRDLLLASINAVGEVALREAK
B3: traf2_out_1_158_908 (protein)
chain: STDVSTLHAVATSIAEVYAEEAKERGLEKAAELLKKLKKEIEKLYEANKDASLEEMAAKVLELIKKFEEESKSFDPETREFVEIAFRQIRSGILQVVKLA
B4: traf2_out_5_63_2366 (protein)
chain: SAAEEERRRLREEARLIEAAIRAVIDGREEEARRLLAEAEARGIDWRTVALYFRGMARALRLQNEPQEKIERMERAAEEARARAEAAAAAAAAAAAAAAA
B5: traf2_out_20_38_2025 (protein)
chain: SEEEEEEKKLEELIKVANDAYDAATAEIAALKAEGKSVEEIAEWAKEKIKEILDKVGLEEEKEELIADVDRVLDSPDALTLIARILARAVAKAKQKELQE
B6: traf2_out_20_3_2078 (protein)
chain: SELEAELERELDRALALLRQAAARADPETAARLDALIARLRASRELSIEDRLVAISAVRREVRALAEEARAAGRADLAALLDAAADALNRAAQLAYEILE
B7: traf2_out_17_178_1662 (protein)
chain: SKEEERKKISELTDELIDLAEDAAERMLELAEKEGDVSEEELEELREARRRGSATDVLALGERLIPKLKNSEELGALLEEFKARYRELSKEIAEAYERYE
B8: traf2_out_1_27_1014 (protein)
chain: SDEELTKLIKETDKKIAEVSLEEAKKVVKEALKEAAKLGPEDAMVLANTLIASQLDEERLKAIAEAAVEAFKELGFPEEDIERLKRIAESVLKLNKKVLA
B9: traf2_out_11_104_655 (protein)
chain: LTREQAREFNDFAMEARDRAREIAEAVAAELEARGHTEEAARVRALLNDPGAGISSFRNLLEELKPRLDAESRKVADAAIEELRRLQREVSEKLNELLAK
B10: traf2_out_20_3_2147 (protein)
chain: EELERELAEELERAKALLAEAAALADPETAARLEALRERLEASRALSPSDQLVVVSEVRREVRLLAQEARAAGDEELAALLEEAAAALNRAANLLMRIIE
B11: traf2_out_13_95_1174 (protein)
chain: EEEKTKKEREIASEAYDEREEVMTAYKEAVVALLGDPAAAALMDEVVRNMNEFTLEHATAQLVAAHPEKAAELQALRDEALAKMKEINKKYTEKLNEIEK
B12: traf2_out_14_149_1247 (protein)
chain: SHMAETLRAAAELNERIAKALEEILKLLEAGKLEEAKAALEAAIKEAEALGEELGVTTSGIFEMEHILKLLKEDPEEAKKAVKEAAERARDAAEVLRSIA
B13: traf2_out_17_162_1536 (protein)
chain: SPEDERLAELQKRLEELEKKLEELEKKLKNIEKLSKEELTDLLVEASELRREARELAEELRELAEKTGSPEAEELRERAEELAEKLQRIANEIYKELEKK
B14: traf2_out_17_178_1708 (protein)
chain: TKEEARKRISEATDEMIDLAEEAAARLLEIAEREGSLSPEELAALRRARRLGSARTTIALMERAIPRLRSAEEVRALLEELKARYRELSKEIAEALEKYE
B15: traf2_out_5_192_2336 (protein)
chain: SAEEEARERRLRERAEEILREAEERAKKISERTGLDYATVLATLAFSRVVARAESAEEARLMLDYIVEMITARDPSWAPIAEGEKAAALRAIDAIEAAEP
B16: traf2_out_20_38_2023 (protein)
chain: SMEEEEEEKLKELVEVANKAYDEYSAKFAKWKAEGKTVEEIAEEVKKEIRELLSKAGLEEEAEILIEDVDLALKSPNAERLLIRTLARAVALVKQKELQK
B17: traf2_out_13_95_1070 (protein)
chain: TRELARRINELADRAEERALALLAAAQAELADDPEAVAVLDEAARLAETRGIRAAIALLREAQAAHPEHREAFDALIAELEEIRRELGREVAKLIKEAEE
B18: traf2_out_6_156_2375 (protein)
chain: MLEKILEEAKKKIEELIKELAKASEEKKIAYISRIAGAVYRALQRMREAGASVEEIKKAVEELKKVAEEKAKEAGLDQDTIDLLLASIDAVGKVALEEAK
B19: traf2_out_17_178_1676 (protein)
chain: TKEEKRKKISELTDKYIDLAEATAARLLALAEAEGFMTPEELAALRAAQRRGNGRLVEALLERAIPRSPRAAEVAALLADYRARSRELAKEIAKALEEYE
B20: traf2_out_6_156_2412 (protein)
chain: MVEEILEKALEKVEELIKELAKASEEKKIAYISKIAGTAYRALQELREAGASLEEIEAFAEEFKKRTEELLKEAGLPEDTINLVLSALNAVFDVAIAEAK
B21: traf2_out_11_155_735 (protein)
chain: EEKQKLIQEMNDKIMELFEEARRRALEIARRAAERHPEHREEIEAAIEESKGFSYRSFILEMIRLFRELGLEEEAEELERLLEETQRKASKIVIETEKKL
B22: traf2_out_17_162_1539 (protein)
chain: SPTEERLEELERRLERLEEELKKLKEKSEKLDELSKEEISDLLVEVSELRREALRLAEELRRLAEETGSPRARELEERAERLAEELQRIANKIYKELEKK
B23: traf2_out_11_155_726 (protein)
chain: SKFKEAQNKIVDFNLEVGDELLKKVEEIIKEIEKEDPEVAKKLREVVEKYKKFSNRSAARAAIDLLREEGYEEYAERLEKALEEAQRKMSKKTQEIEKEL
B24: traf2_out_6_3_2516 (protein)
chain: MEESIRKDAETVLENMGITTAEQLKRLVKAEVNAVKKLVSRKDVDEADLAGAESVLNLTRAMVEVAYEKLPDLTEEQKKEMLALIKEAEELVKKKRKELE
B25: traf2_out_6_3_2520 (protein)
chain: MEESIRRDARTVLENMGITTAEQLKRLVEANVNAVKKLVSRPDVDEADLAGARSVLALTRAMVDVAAETLPDLTPEQVAEMKALIKEAEELVEKKRKELE
B26: traf2_out_18_3_1943 (protein)
chain: KEEELKKISEEIDKIIDEVTARAREELDRLLAEHPELAAEAEALRADLDAGAGPFGILDELARLWERAGAADEAAAARAFLREKRKKLQELVDKYEELRK
B27: traf2_out_13_95_1132 (protein)
chain: SAETAKKIMEIADKMLDEILAILEELLKKAEAAGVGVEEIQKAIHLAEHHSVNEAIHLLRELAKKHPEFKAELEAAIAKIEAIREKAGREVAKILKEAAE
B28: traf2_out_1_27_1022 (protein)
chain: SDEEFTRLIRETDRKIAEVDLEEQKKVVKEALKEAAKWGLGDARMLARTLVASQNDEERQEAIKEASLEAFKELGAPEEVIEELERVFNSIIERKKKVLA
B29: traf2_out_18_167_1872 (protein)
chain: SAELKKKREELTDELVRYSTIRRALLLILEALKRSREEARRLLEEYVEKYPDSEVLREALEVFETKSDEEFRKFLEEKAEELQKEANEKYKELEELEKEE

Target: T1, TRAF2, Q12933
Assay: median log2 fold change of GCK-ALFA target abundance (FLAG IP / Myc IP barcode read proportion) (log2 ratio); each designed protein is fused to an ALFA-tag nanobody in HEK293 cells to bring the named protein to FLAG-tagged glucokinase (GCK); Myc marks an untargeted standard; higher = target protein stabilised (more abundant)
Conditions: target protein: 3xFLAG-MCP-GCK-ALFA reporter; HEK293 landing pad (RPLP)
Protocol: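 LABEL-seq trans screen in HEK293 landing-pad cells. Each de novo designed 100-aa effector handle, binding the indicated effector (E3 ligase, DUB or autophagy protein), is fused to a constant NbALFA target handle and induced with 2 ug/mL doxycycline. A FLAG-MCP-GCK-ALFA target and a Myc-MCP standard reporter were transfected, and after 48 h circRNA barcodes were recovered by anti-FLAG and anti-Myc IP and sequenced. The value is the median across barcodes (at least 3 per design) of log2(FLAG/Myc read-proportion ratio), with the two transfection replicates pooled. Negative values mean degradation and positive values mean stabilisation of the target.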

Binder | median log2 fold change
B1 | -0.43
B2 | -0.0673
B3 | 0.0558
B4 | -0.861
B5 | -0.841
B6 | -0.0407
B7 | 0.161
B8 | 0.337
B9 | 0.222
B10 | 0.226
B11 | 0.311
B12 | -0.194
B13 | 0.429
B14 | -0.184
B15 | -1.01
B16 | -1.38
B17 | -0.334
B18 | 0.151
B19 | -0.865
B20 | 0.261
B21 | -0.138
B22 | 0.204
B23 | 0.469
B24 | -0.56
B25 | -0.989
B26 | 0.0947
B27 | -0.315
B28 | 0.214
B29 | 0.106

From the supplement of paper PMC12632987
